The source made the active and inactive calls. The calls were made as follows: active = hit-call score of the fitted dose curve at least 0.9, where 1 is the maximum; inactive = score below 0.9.
Tests used:
Settings in all cases: mRNA level, 48 h; actives raise or lower the signal
CYP4A11 (gene 1579) = assay: LTEA_HepaRG_CYP4A11: Life Technologies and Expression Analysis (LTEA) Assay for CYP4A11 using HepaRG (AID 2283486)
Method in brief: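 Readout is CYP4A11 transcript level by qRT-PCR, normalized to three housekeeping genes and fitted bidirectionally against 0.5% DMSO. Human HepaRG cells were treated 48 h, in duplicate, with an 8-point half-log series topping at 100 uM.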

[1] = read-out: Cytochrome P450 3A4 (Homo sapiens) (UniProt P08684); assay: LTEA_HepaRG_CYP3A4: Life Technologies and Expression Analysis (LTEA) Assay for CYP3A4 using HepaRG (AID 2283487)
Method in brief: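 Differentiated HepaRG cells, plated 48 h, then dosed 48 h in serum-free induction medium with 0.5% DMSO, 8 half-log concentrations up to 100 uM, duplicate. CYP3A4 mRNA by qRT-PCR, normalized to ACTB/GAPDH/POLR2A; bidirectional fit versus DMSO.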

[2] = read-out: DNA damage-inducible transcript 3 (DDIT3), DDIT3 (gene 1649); assay: LTEA_HepaRG_DDIT3: Life Technologies and Expression Analysis (LTEA) Assay for DNA damage-inducible transcript 3 (DDIT3) using HepaRG (AID 2283488)
Method in brief: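 Eight-point concentration-response (100 uM highest, half-log dilutions) in HepaRG, 48 h, duplicate wells. Endpoint: qRT-PCR mRNA, normalized (ACTB, GAPDH, POLR2A), bidirectional fitting with DMSO as baseline.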

[3] = read-out: Pro-epidermal growth factor (Homo sapiens) (UniProt P01133); assay: LTEA_HepaRG_EGF: Life Technologies and Expression Analysis (LTEA) Assay for Epidermal growth factor (EGF) using HepaRG (AID 2283489)
Method in brief: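 EGF transcript measured by Fluidigm TaqMan qRT-PCR with three housekeeping genes for normalization, 48 h after dosing HepaRG cultures in duplicate (top 100 uM, half-log steps, 0.5% DMSO vehicle). Gain or loss relative to DMSO fitted.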

[4] = read-out: Early growth response protein 1 (EGR1) transcription factor, EGR1 (gene 1958); assay: LTEA_HepaRG_EGR1: Life Technologies and Expression Analysis (LTEA) Assay for Early growth response protein 1 (EGR1) transcription factor using HepaRG (AID 2283490)
Method in brief: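 EGR1 expression change in human HepaRG after 48 h chemical exposure, assessed by housekeeping-normalized qRT-PCR; concentration-response up to 100 uM, fitted in both directions against DMSO controls.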

[5] = read-out: Ezrin (EZR), EZR (gene 7430); assay: LTEA_HepaRG_EZR: Life Technologies and Expression Analysis (LTEA) Assay for Ezrin (EZR) using HepaRG (AID 2283491)
Method in brief: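 EZR transcript levels came from Fluidigm qRT-PCR and were normalized to three housekeeping genes after 48 h chemical exposure of HepaRG cells. Dosing used an 8-point half-log series with a 100 uM top concentration in 0.5% DMSO, tested in duplicate; both directions were fitted versus vehicle.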

[6] = read-out: Cytochrome P450 3A7 (Homo sapiens) (UniProt P24462); assay: LTEA_HepaRG_CYP3A7: Life Technologies and Expression Analysis (LTEA) Assay for CYP3A7 using HepaRG (AID 2283492)
Method in brief: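 CYP3A7 transcript measured by qRT-PCR (ACTB, GAPDH, POLR2A normalization) after 48 h chemical exposure of HepaRG cells in duplicate. Eight half-log concentrations, maximum 100 uM, 0.5% DMSO vehicle; bidirectional curve fitting against DMSO baseline.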

CYP3A5 (gene 1577) = assay: LTEA_HepaRG_CYP3A5: Life Technologies and Expression Analysis (LTEA) Assay for CYP3A5 using HepaRG (AID 2283493)
Method in brief: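 Readout was CYP3A5 mRNA by qRT-PCR. HepaRG cultures were exposed for 48 h in serum-free induction medium to chemicals at up to 100 uM, and responses were fitted in both directions relative to DMSO vehicle.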

[7] = read-out: Fatty Acid-Binding Protein 1 (FABP1), FABP1 (gene 2168); assay: LTEA_HepaRG_FABP1: Life Technologies and Expression Analysis (LTEA) Assay for Fatty Acid-Binding Protein 1 (FABP1) using HepaRG (AID 2283494)
Method in brief: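 Values reflect bidirectional concentration-response fitting of FABP1 mRNA change against 0.5% DMSO controls. Human HepaRG cultures received eight half-log doses (top 100 uM) for 48 h; expression quantified by TaqMan qRT-PCR with housekeeping-gene normalization.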

[8] = read-out: Cytochrome P450 4A22 (Homo sapiens) (UniProt Q5TCH4); assay: LTEA_HepaRG_CYP4A22: Life Technologies and Expression Analysis (LTEA) Assay for Cytochrome P450 4A22 (CYP4A22) using HepaRG (AID 2283495)
Method in brief: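 Gene expression measured by qRT-PCR against three housekeeping genes (ACTB, GAPDH, POLR2A), with gain or loss fitted relative to 0.5% DMSO vehicle. HepaRG cultures received 48 h chemical treatment, top concentration 100 uM, half-log steps, duplicate wells.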

[9] = read-out: Cytochrome P450 7A1 (Homo sapiens) (UniProt P22680); assay: LTEA_HepaRG_CYP7A1: Life Technologies and Expression Analysis (LTEA) Assay for Cytochrome P450 7A1 (CYP7A1) using HepaRG (AID 2283496)
Method in brief: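 Using 0.5% DMSO as vehicle and baseline, chemicals were tested in duplicate over an 8-point range from 100 uM on HepaRG cells for 48 h; qRT-PCR signals were normalised to ACTB, GAPDH and POLR2A.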

[10] = read-out: Glutathione S-Transferase (GSTA2), GSTA2 (gene 2939); assay: LTEA_HepaRG_GSTA2: Life Technologies and Expression Analysis (LTEA) Assay for Glutathione S-Transferase (GSTA2) using HepaRG (AID 2283497)
Method in brief: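 Oxidative-stress marker GSTA2 is quantified by TaqMan qRT-PCR in HepaRG cultures treated 48 h across an eight-point range to 100 uM. Expression is normalized to endogenous controls and compared with 0.5% DMSO vehicle.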

[11] = read-out: Glutamate-cysteine ligase catalytic (GCLC), GCLC (gene 2729); assay: LTEA_HepaRG_GCLC: Life Technologies and Expression Analysis (LTEA) Assay for Glutamate-cysteine ligase catalytic (GCLC) using HepaRG (AID 2283498)
Method in brief: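 Oxidative-stress marker GCLC is measured as mRNA change in human HepaRG liver cells after 48 h chemical treatment in 0.5% DMSO, eight concentrations from 100 uM. Activity is fitted bidirectionally against vehicle.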

[12] = read-out: growth arrest and DNA damage 45 (GADD45G), GADD45G (gene 10912); assay: LTEA_HepaRG_GADD45G: Life Technologies and Expression Analysis (LTEA) Assay for growth arrest and DNA damage 45 (GADD45G) using HepaRG (AID 2283499)
Method in brief: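 GADD45G transcript level by qRT-PCR (housekeeping-normalized: ACTB, GAPDH, POLR2A) after 48 h chemical treatment of a single HepaRG lot in serum-free induction medium; eight-point half-log series up to 100 uM in 0.5% DMSO, duplicates, up- or down-regulation scored.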

[13] = read-out: Glutamate-cysteine ligase regulatory (GCLM), GCLM (gene 2730); assay: LTEA_HepaRG_GCLM: Life Technologies and Expression Analysis (LTEA) Assay for Glutamate-cysteine ligase regulatory (GCLM) using HepaRG (AID 2283500)
Method in brief: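 In this multiplexed HepaRG gene-expression assay, GCLM mRNA change after 48 h treatment (8 concentrations, max 100 uM) was scored against DMSO by bidirectional curve fitting.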

[14] = read-out: Glutathione S-transferase M3 (GSTM3), GSTM3 (gene 2947); assay: LTEA_HepaRG_GSTM3: Life Technologies and Expression Analysis (LTEA) Assay for Glutathione S-transferase M3 (GSTM3) using HepaRG (AID 2283501)
Method in brief: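 GSTM3 transcript levels came from Fluidigm TaqMan qRT-PCR normalized to three housekeeping genes, fitted in both directions against DMSO. HepaRG cultures received chemicals for 48 h in serum-free induction medium (0.5% DMSO), 8 half-log concentrations up to 100 uM, duplicate.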

[15] = read-out: Heat shock 70 kDa protein 1 (HSPA1A), gene 3303; assay: LTEA_HepaRG_HSPA1A: Life Technologies and Expression Analysis (LTEA) Assay for Heat shock 70 kDa protein 1 (HSPA1A) using HepaRG (AID 2283502)
Method in brief: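 An oxidative-stress marker readout: HepaRG cells treated 48 h in duplicate with an eight-point series (highest 100 uM) had HSPA1A mRNA quantified by TaqMan qRT-PCR. Activity was fitted in both directions using 0.5% DMSO as baseline.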

[16] = read-out: Hypoxia-inducible factor 1-alpha (Homo sapiens) (UniProt Q16665); assay: LTEA_HepaRG_HIF1A: Life Technologies and Expression Analysis (LTEA) Assay for Hypoxia-inducible factor 1 (HIF1A) Trancription factor using HepaRG (AID 2283503);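 also: HIF1A transcript by TaqMan qRT-PCR normalized to ACTB GAPDH and POLR2A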
Method in brief: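 Gain- or loss-of-signal HIF1A mRNA changes are fitted against a DMSO baseline. HepaRG cultures receive eight concentrations, highest 100 uM, for 48 h in serum-free induction medium with 0.5% DMSO.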

[17] = read-out: 3-Hydroxy-3-Methylglutaryl-CoA Synthase 2 (HMGCS2), HMGCS2 (gene 3158); assay: LTEA_HepaRG_HMGCS2: Life Technologies and Expression Analysis (LTEA) Assay for 3-Hydroxy-3-Methylglutaryl-CoA Synthase 2 (HMGCS2) using HepaRG (AID 2283504)
Method in brief: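 Readout is HMGCS2 transcript by qRT-PCR, housekeeping-normalised (ACTB/GAPDH/POLR2A) and fitted bidirectionally against 0.5% DMSO. Differentiated HepaRG cells received chemicals 48 h, duplicate wells, eight half-log concentrations topping at 100 uM.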

HGF (gene 3082) = assay: LTEA_HepaRG_HGF: Life Technologies and Expression Analysis (LTEA) Assay for Hepatocyte Growth Facto (HGF) using HepaRG (AID 2283505)
Method in brief: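 HGF transcript was quantified by TaqMan qRT-PCR against three housekeeping genes after 48 h treatment of HepaRG cells. Exposure ran in duplicate over eight half-log steps topping at 100 uM in 0.5% DMSO vehicle.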

Chain of Cytochrome P450 3A4 (Homo sapiens) (P08684 whole entry, looked up): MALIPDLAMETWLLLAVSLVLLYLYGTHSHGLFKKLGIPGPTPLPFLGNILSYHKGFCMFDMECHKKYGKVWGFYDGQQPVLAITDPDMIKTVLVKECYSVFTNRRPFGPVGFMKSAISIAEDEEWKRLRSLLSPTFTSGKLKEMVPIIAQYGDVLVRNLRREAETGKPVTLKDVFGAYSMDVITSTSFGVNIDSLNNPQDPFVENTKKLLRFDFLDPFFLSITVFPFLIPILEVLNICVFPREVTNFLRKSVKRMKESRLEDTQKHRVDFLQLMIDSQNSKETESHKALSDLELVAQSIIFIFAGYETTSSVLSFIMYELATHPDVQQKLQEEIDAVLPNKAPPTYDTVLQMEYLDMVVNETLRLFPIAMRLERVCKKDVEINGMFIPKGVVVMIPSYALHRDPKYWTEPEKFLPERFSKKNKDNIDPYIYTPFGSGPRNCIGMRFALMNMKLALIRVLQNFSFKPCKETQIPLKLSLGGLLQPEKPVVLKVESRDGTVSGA
Chain of Hypoxia-inducible factor 1-alpha (Homo sapiens) (Q16665 whole entry, looked up): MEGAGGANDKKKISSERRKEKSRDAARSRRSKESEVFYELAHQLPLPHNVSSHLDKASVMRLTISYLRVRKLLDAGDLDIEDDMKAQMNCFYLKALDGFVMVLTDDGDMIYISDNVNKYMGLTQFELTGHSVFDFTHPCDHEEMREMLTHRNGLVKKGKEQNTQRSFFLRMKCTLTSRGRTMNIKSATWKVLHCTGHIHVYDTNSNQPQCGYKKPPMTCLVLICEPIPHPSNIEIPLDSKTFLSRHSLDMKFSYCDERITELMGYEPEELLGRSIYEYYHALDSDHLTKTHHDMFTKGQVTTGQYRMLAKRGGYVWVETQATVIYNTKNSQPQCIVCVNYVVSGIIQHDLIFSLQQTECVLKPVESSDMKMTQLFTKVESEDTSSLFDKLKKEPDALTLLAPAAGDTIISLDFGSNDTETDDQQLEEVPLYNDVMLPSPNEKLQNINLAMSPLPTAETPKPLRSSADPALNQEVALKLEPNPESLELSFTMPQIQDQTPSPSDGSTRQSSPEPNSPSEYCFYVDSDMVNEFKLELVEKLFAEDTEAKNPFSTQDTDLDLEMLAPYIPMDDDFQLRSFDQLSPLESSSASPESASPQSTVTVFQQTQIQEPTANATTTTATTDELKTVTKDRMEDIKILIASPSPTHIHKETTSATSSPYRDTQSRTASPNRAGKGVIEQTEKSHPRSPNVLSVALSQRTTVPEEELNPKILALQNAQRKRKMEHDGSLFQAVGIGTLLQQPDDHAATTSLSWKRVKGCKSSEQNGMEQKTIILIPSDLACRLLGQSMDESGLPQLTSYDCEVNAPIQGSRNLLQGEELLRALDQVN
Chain of Cytochrome P450 3A7 (Homo sapiens) (P24462 whole entry, looked up): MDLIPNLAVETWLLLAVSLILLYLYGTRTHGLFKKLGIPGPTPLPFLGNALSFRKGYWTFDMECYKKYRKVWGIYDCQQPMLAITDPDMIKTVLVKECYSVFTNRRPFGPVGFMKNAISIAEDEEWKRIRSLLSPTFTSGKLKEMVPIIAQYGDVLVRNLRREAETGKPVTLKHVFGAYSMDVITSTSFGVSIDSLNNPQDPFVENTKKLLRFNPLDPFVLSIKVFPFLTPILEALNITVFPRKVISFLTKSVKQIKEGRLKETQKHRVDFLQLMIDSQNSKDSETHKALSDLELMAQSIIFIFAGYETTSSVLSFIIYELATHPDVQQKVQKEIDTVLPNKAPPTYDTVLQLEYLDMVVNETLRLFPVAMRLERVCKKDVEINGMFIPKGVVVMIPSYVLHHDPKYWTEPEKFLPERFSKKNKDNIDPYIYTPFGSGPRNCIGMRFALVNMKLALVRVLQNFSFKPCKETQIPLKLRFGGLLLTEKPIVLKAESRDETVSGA

CCSC(=O)N(CC(C)C)CC(C)C
outcome (CYP4A11 (gene 1579)): inactive
outcome [1]: inactive
outcome [2]: inactive
outcome [3]: inactive
outcome [4]: inactive
outcome [5]: inactive
outcome [6]: inactive
outcome (CYP3A5 (gene 1577)): inactive
outcome [7]: inactive
outcome [8]: inactive
outcome [9]: inactive
outcome [10]: inactive
outcome [11]: inactive
outcome [12]: inactive
outcome [13]: inactive
outcome [14]: inactive
outcome [15]: inactive
outcome [16]: inactive
outcome [17]: inactive
outcome (HGF (gene 3082)): inactive

C#C[C@]1(O)CC[C@H]2[C@@H]3CCC4=CC(=O)CC[C@@H]4[C@H]3CC[C@@]21CC
AC50 (CYP4A11 (gene 1579)): 27.6 nM (active)
outcome [1]: inactive
outcome [2]: inactive
outcome [3]: inactive
outcome [4]: inactive
outcome [5]: inactive
outcome (CYP3A5 (gene 1577)): inactive
AC50 [7]: 713 nM (active)
outcome [8]: inactive
AC50 [9]: 56 nM (active)
outcome [10]: inactive
outcome [11]: inactive
outcome [12]: inactive
outcome [13]: inactive
outcome [14]: inactive
outcome [15]: inactive
outcome [16]: inactive
outcome [17]: inactive

COC(=O)c1ccc(I)cc1S(=O)(=O)NC(=O)Nc1nc(C)nc(OC)n1
outcome (CYP4A11 (gene 1579)): inactive
AC50 [1]: 29300 nM (active)
outcome [2]: inactive
outcome [3]: inactive
outcome [4]: inactive
outcome [5]: inactive
outcome [6]: inactive
outcome (CYP3A5 (gene 1577)): inactive
outcome [7]: inactive
outcome [8]: inactive
outcome [10]: inactive
outcome [11]: inactive
outcome [12]: inactive
outcome [13]: inactive
outcome [14]: inactive
outcome [15]: inactive
outcome [17]: inactive
